Several values for one entry are separate records, joined by “and”; a condition that tells them apart may be missing. Equal entries are not always repeated. The campaign covered roughly 5,500 compounds. About 2,000 (36%) were called active. Not shown: some 18% with an inconclusive outcome. Rule as the data show it: active = normalized growth mostly below about 0.91 (no sharp cut-off); inconclusive = no clear call, values can overlap the other calls; inactive = mostly above about 0.92. The list shows a part of the results.
Assay: chemical genetic growth profiling, strain panel (AID 1159580);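 also: tested at 20 µM; growth read once vehicle control cultures reached saturation at 30 °C; 1 = growth at the plate median or of vehicle wells; lower values mean less growth of the strain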
Conditions: growth OD

Measured: normalized growth

CCN(CC)CCCC(C)Nc1ccnc2cc(Cl)ccc12 (stereo not drawn)
inactive: S. cerevisiae deletion strains, locus YJR075W, strain HOC1, hits give low values 1.03 and 1.01 | S. cerevisiae deletion strains, locus YKL009W, strain mrt4, hits give low values 1.03 | S. cerevisiae deletion strains, locus YKL068W, hits give low values 1.01 | S. cerevisiae deletion strains, locus YKL085W, strain MDH1 (second series), hits give low values 0.998 | S. cerevisiae deletion strains, locus YKL085W, strain MDH1, hits give low values 0.998 | S. cerevisiae deletion strains, locus YKL160W, strain elf1, hits give low values 1.03 | S. cerevisiae deletion strains, locus YKR001C, strain vps1, hits give low values 1.01 | S. cerevisiae deletion strains, locus YKR026C, strain gcn3, hits give low values 1.03 | S. cerevisiae deletion strains, locus YKR091W, strain srl3, hits give low values 1.02 | S. cerevisiae deletion strains, locus YLL001W, strain dnm1, hits give low values 1.02 | S. cerevisiae deletion strains, locus YLL026W, hits give low values 1.01 | S. cerevisiae deletion strains, locus YLL041C, strain sdh2, hits give low values 1.02 | S. cerevisiae deletion strains, locus YLR027C, strain aat2, hits give low values 1.01 | S. cerevisiae deletion strains, locus YLR039C, strain RIC1, hits give low values 1.04 | S. cerevisiae deletion strains, locus YLR058C, strain SHM2, hits give low values 1.03 | S. cerevisiae deletion strains, locus YLR102C, strain apc9, hits give low values 1 | S. cerevisiae deletion strains, locus YLR113W, strain HOG1, hits give low values 0.947 | S. cerevisiae deletion strains, locus YLR221C, strain rsa3, hits give low values 1.03 | S. cerevisiae deletion strains, locus YLR258W, strain gsy2, hits give low values 1.01 | S. cerevisiae deletion strains, locus YLR262C, strain YPT6 (second series), hits give low values 1.01 | S. cerevisiae deletion strains, locus YLR262C, strain YPT6, hits give low values 1.01 | S. cerevisiae deletion strains, locus YLR268W, strain sec22, hits give low values 0.998 | S. cerevisiae deletion strains, locus YLR320W, strain mms22, hits give low values 1.01 | S. cerevisiae deletion strains, locus YLR330W, strain CHS5, hits give low values 1.02 | S. cerevisiae deletion strains, locus YLR342W, strain FKS1 (second series), hits give low values 1.03 | S. cerevisiae deletion strains, locus YLR342W, strain FKS1, hits give low values 1.03 | S. cerevisiae deletion strains, locus YLR357W, strain rsc2, hits give low values 1.05 | S. cerevisiae deletion strains, locus YLR370C, strain arc18, hits give low values 1.02 | S. cerevisiae deletion strains, locus YLR371W, strain rom2, hits give low values 1.02 | S. cerevisiae deletion strains, locus YLR384C, strain iki3, hits give low values 1.03 | S. cerevisiae deletion strains, locus YLR418C, strain cdc73, hits give low values 1.07 | S. cerevisiae deletion strains, locus YML016C, strain PPZ1, hits give low values 1.01 | S. cerevisiae deletion strains, locus YML032C, strain rad52, hits give low values 0.996 | S. cerevisiae deletion strains, locus YML120C, strain ndi1, hits give low values 1.01 | S. cerevisiae deletion strains, locus YML124C, strain tub3, hits give low values 1 | S. cerevisiae deletion strains, locus YMR058W, strain fet3, hits give low values 1 | S. cerevisiae deletion strains, locus YMR078C, strain ctf18, hits give low values 1.02 | S. cerevisiae deletion strains, locus YMR125W, strain sto1, hits give low values 1.03 | S. cerevisiae deletion strains, locus YMR129W, hits give low values 1.02 | S. cerevisiae deletion strains, locus YMR205C, strain PFK2, hits give low values 1.04 | S. cerevisiae deletion strains, locus YMR223W, strain ubp8, hits give low values 1.03 | S. cerevisiae deletion strains, locus YMR231W, strain pep5, hits give low values 1.02 | S. cerevisiae deletion strains, locus YMR307W, strain GAS1, hits give low values 1.04 | S. cerevisiae deletion strains, locus YNL067W, strain RPL9B, hits give low values 1.03 | S. cerevisiae deletion strains, locus YNL071W, strain lat1, hits give low values 1 | S. cerevisiae deletion strains, locus YNL128W, strain TEP1, hits give low values 1.04 | S. cerevisiae deletion strains, locus YNL153C, strain GIM3, hits give low values 1.04 | S. cerevisiae deletion strains, locus YNL175C, strain NOP13, hits give low values 1.01 | S. cerevisiae deletion strains, locus YNL183C, strain NPR1, hits give low values 0.918 | S. cerevisiae deletion strains, locus YNL197C, strain WHI3, hits give low values 0.99 | S. cerevisiae deletion strains, locus YNL209W, strain ssb2, hits give low values 1.01 | S. cerevisiae deletion strains, locus YNL224C, strain SQS1, hits give low values 1 | S. cerevisiae deletion strains, locus YNL233W, strain BNI4, hits give low values 1.03 | S. cerevisiae deletion strains, locus YNL248C, strain rpa49, hits give low values 1.04 | S. cerevisiae deletion strains, locus YNL250W, strain rad50, hits give low values 1.02 | S. cerevisiae deletion strains, locus YNL271C, strain bni1, hits give low values 1.01 | S. cerevisiae deletion strains, locus YNL298W, strain CLA4, hits give low values 1.01 | S. cerevisiae deletion strains, locus YNL307C, strain MCK1, hits give low values 1.02 | S. cerevisiae deletion strains, locus YNL322C, strain KRE1 (second series), hits give low values 1.05 | S. cerevisiae deletion strains, locus YNR049C, strain mso1, hits give low values 1.02 | S. cerevisiae deletion strains, locus YNR052C, strain pop2, hits give low values 1.01 | S. cerevisiae deletion strains, locus YOL006C, strain TOP1, hits give low values 1.14 | S. cerevisiae deletion strains, locus YOL012C, strain htz1 2.16 | S. cerevisiae deletion strains, locus YOL147C, strain pex11, hits give low values 1 | S. cerevisiae deletion strains, locus YOR001W, strain rrp6, hits give low values 1.03 | S. cerevisiae deletion strains, locus YOR061W, strain CKA2, hits give low values 1.01 | S. cerevisiae deletion strains, locus YOR069W, strain VPS5, hits give low values 1.01 | S. cerevisiae deletion strains, locus YOR070C, strain gyp1, hits give low values 1.02 | S. cerevisiae deletion strains, locus YOR080W, strain dia2, hits give low values 1.06 | S. cerevisiae deletion strains, locus YOR083W, strain WHI5 (second series), hits give low values 0.986 | S. cerevisiae deletion strains, locus YOR083W, strain WHI5, hits give low values 1.02 | S. cerevisiae deletion strains, locus YOR106W, strain vam3, hits give low values 1.03 | S. cerevisiae deletion strains, locus YOR136W, strain idh2, hits give low values 1.01 | S. cerevisiae deletion strains, locus YOR144C, strain elg1, hits give low values 0.993 | S. cerevisiae deletion strains, locus YOR184W, strain ser1, hits give low values 1.03 | S. cerevisiae deletion strains, locus YOR231W, strain MKK1, hits give low values 0.953 | S. cerevisiae deletion strains, locus YOR265W, strain rbl2, hits give low values 1.02 | S. cerevisiae deletion strains, locus YOR270C, strain vph1, hits give low values 1.01 | S. cerevisiae deletion strains, locus YOR290C, strain snf2, hits give low values 1.01 | S. cerevisiae deletion strains, locus YOR316C, strain cot1, hits give low values 1.01 | S. cerevisiae deletion strains, locus YPL051W, strain arl3, hits give low values 1.02 | S. cerevisiae deletion strains, locus YPL055C, strain LGE1, hits give low values 1.03 and 1.01 | S. cerevisiae deletion strains, locus YPL078C, strain atp4, hits give low values 1.02 | S. cerevisiae deletion strains, locus YPL106C, strain sse1, hits give low values 1.05 | S. cerevisiae deletion strains, locus YPL240C, strain hsp82, hits give low values 1.02 | S. cerevisiae deletion strains, locus YPL241C, strain CIN2, hits give low values 1.01 | S. cerevisiae deletion strains, locus YPL256C, strain CLN2, hits give low values 0.945 | S. cerevisiae deletion strains, locus YPR119W, strain clb2, hits give low values 1.01 | S. cerevisiae deletion strains, locus YPR141C, strain kar3, hits give low values 1.01 | S. cerevisiae deletion strains, locus YPR163C, strain tif3, hits give low values 0.999 | S. cerevisiae deletion strains, locus YPR167C, strain met16, hits give low values 1.01 | S. cerevisiae deletion strains, strain wtn01, hits give low values 1.03 | S. cerevisiae strains, strain wild type, hits give low values 1.01
